The nature of assay [1]: Caspase-3/7 induction in CHO-K1 cells by small molecules, qHTS assay (AID 1346980). Further: on the % scale 0 is the no-effect control and ±100 the full control effect; nearly all actives have a fitted effect of over 15% in size. As to conditions: CHO-K1 caspase-3/7 induction, Caspase-Glo luminescence, 17 h; series mostly up to 92.4 µM. In outline:
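Wild-type CHO-K1 cells exposed to compounds for 17hr at 37 C, 5% CO2. Caspase-3/7 activity then measured by Caspase-Glo 3/7 luminescence after 30min at room temperature.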
A general note: qHTS replaces the single test concentration by a dilution series.

In assay [2] the target is Cytochrome P450 2D6 (Homo sapiens) (UniProt P10635). Description: Cytochrome P450 Family 2 Subfamily D Member 6 (CYP2D6) small molecule antagonists: luciferase reporter qHTS assay (AID 1671196). Further: nearly all actives have a fitted effect of over 50% in size. Further: potency means the concentration at half of the fitted maximal effect. As to conditions: P450-Glo CYP2D6 enzyme assay, luciferin luminescence, 1 h; series mostly up to 115 µM. The method in brief: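 Luminescence (RLU), read 20 min after detection reagent, indicated CYP2D6 conversion of proluciferin to luciferin during a 1 h NADPH-dependent reaction at room temperature.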
Chain of Cytochrome P450 2D6 (Homo sapiens) (P10635 whole entry, looked up): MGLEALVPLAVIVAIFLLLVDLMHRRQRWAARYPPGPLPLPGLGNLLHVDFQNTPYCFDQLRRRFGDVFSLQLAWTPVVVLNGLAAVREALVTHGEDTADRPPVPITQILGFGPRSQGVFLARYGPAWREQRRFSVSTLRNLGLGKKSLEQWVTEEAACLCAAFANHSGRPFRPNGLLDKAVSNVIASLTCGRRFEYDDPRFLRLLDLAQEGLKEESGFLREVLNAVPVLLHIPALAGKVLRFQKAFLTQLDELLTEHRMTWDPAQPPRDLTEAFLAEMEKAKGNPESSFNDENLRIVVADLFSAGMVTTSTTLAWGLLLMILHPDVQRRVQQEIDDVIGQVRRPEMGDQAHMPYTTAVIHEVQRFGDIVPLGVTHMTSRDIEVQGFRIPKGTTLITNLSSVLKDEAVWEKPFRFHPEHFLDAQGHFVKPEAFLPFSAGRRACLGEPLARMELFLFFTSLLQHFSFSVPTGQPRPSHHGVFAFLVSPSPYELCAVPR
(In a reporter assay the amount or activity of a reporter protein is the signal.)

The target in assay [3] is Cytochrome P450 2C19 (Homo sapiens) (UniProt P33261). Description: Cytochrome P450 Family 2 Subfamily C Member 19 (CYP2C19) small molecule antagonists: luciferase reporter qHTS assay (AID 1671197). Further: potency means the concentration at half of the fitted maximal effect; nearly all actives have a fitted effect of over 65% in size. As to conditions: P450-Glo CYP2C19 enzyme, luciferin luminescence, 1 h; series mostly up to 115 µM. The method in brief:
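P450-Glo CYP2C19 screening system; proluciferin substrate; DMSO compound stocks; 10 min RT preincubation; NADPH regeneration, 1 h at 37C; luciferin detection reagent, 20 min RT; luminescence as RLU.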

Assay [4] addresses Cytochrome P450 2C9 (Homo sapiens) (UniProt P11712). The assay is described as follows: Cytochrome P450 Family 2 Subfamily C Member 9 (CYP2C9) small molecule antagonists: luciferase reporter qHTS assay (AID 1671198). Further: potency means the concentration at half of the fitted maximal effect; nearly all actives have a fitted effect of over 50% in size. As to conditions: P450-Glo CYP2C9 enzyme assay, luciferin luminescence; series mostly up to 115 µM. The method in brief: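 P450-Glo proluciferin substrate with CYP2C9 enzyme; 10 min RT preincubation, then NADPH regeneration 1 h at 37C; luciferin detection reagent 20 min RT, luminescence in relative luminescence units.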

Assay [5] can be described thus: Caspase-3/7 induction in HepG2 cells by small molecules, qHTS cell viability counter screen (AID 1346981). Further: nearly all actives have a fitted effect of over 30% in size. Further: potency means the concentration at half of the fitted maximal effect. As to conditions: CellTiter-Fluor fluorescence, 17 h; series mostly up to 92.4 µM. In outline: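 Multiplexed with the caspase-3/7 assay: HepG2 cells, 16 hr compound treatment, CellTiter-Fluor viability detection by fluorescence.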
Assay [6] deals with Nuclear receptor subfamily 1 group I member 2 (Homo sapiens) (UniProt O75469). The assay is described as follows: Human pregnane X receptor (PXR) small molecule agonists, qHTS assay (AID 1346982). Further: on the % scale 0 is the no-effect control and ±100 the full control effect; nearly all actives have a fitted effect of over 35% in size. As to conditions: PXR-Luc HepG2, CYP3A4 luciferase reporter, 24 h; series mostly up to 92.4 µM. The method in brief: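 We seeded PXR-Luc HepG2 cells in assay medium containing 5% charcoal-stripped FBS, added compounds 5 hr later, incubated 24 hr, and read luminescence with ONE-Glo reagent.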
Chain of Nuclear receptor subfamily 1 group I member 2 (Homo sapiens) (O75469 whole entry, looked up): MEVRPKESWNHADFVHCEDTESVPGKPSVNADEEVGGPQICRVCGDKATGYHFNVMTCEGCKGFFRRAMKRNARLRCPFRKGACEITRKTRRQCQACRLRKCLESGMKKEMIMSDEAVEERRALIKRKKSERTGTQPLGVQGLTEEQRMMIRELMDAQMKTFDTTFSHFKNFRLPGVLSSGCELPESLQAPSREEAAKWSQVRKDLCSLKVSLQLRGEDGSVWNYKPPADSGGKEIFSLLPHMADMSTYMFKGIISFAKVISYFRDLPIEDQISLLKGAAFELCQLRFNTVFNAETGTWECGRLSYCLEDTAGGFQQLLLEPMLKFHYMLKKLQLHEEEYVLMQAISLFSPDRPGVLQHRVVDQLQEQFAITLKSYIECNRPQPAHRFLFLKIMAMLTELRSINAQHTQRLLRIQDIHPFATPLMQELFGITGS

The target of assay [7] is Cytochrome P450 1A2 (Homo sapiens) (UniProt P05177). The assay is described as follows: Cytochrome P450 Family 1 Subfamily A Member 2 (CYP1A2) small molecule antagonists: luciferase reporter qHTS assay (AID 1671199). Further: nearly all actives have a fitted effect of over 50% in size. Further: potency means the concentration at half of the fitted maximal effect. As to conditions: P450-Glo CYP1A2 enzyme, luciferin luminescence, 1 h; series mostly up to 115 µM. In outline:
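CYP1A2 turnover of a luminogenic substrate was quantified after 1 h with NADPH regeneration at room temperature. Furafylline served as positive control.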

The target of assay [8] is Nuclear receptor subfamily 1 group I member 2 (Rattus norvegicus) (UniProt Q9R1A7). Description: Rat pregnane X receptor (rPXR) activation by small molecules, qHTS assay (AID 1346983). Further: nearly all actives have a fitted effect of over 20% in size. Further: potency means the concentration at half of the fitted maximal effect. On max activation: on the % scale 0 is the no-effect control and ±100 the full control effect. As to conditions: rPXR luciferase reporter cells, One-Glo luminescence, 24 h; max activation: stronger effect = higher value. In outline: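 Cell-based rPXR activation assay: rPXR cells, 2,000 per well, rested 5hr at 37 C, then exposed to compounds in DMSO for 24 hr at 37 C. Luciferase activity read by One-Glo luminescence after 30 min at room temperature.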
Chain of Nuclear receptor subfamily 1 group I member 2 (Rattus norvegicus) (Q9R1A7 whole entry, looked up): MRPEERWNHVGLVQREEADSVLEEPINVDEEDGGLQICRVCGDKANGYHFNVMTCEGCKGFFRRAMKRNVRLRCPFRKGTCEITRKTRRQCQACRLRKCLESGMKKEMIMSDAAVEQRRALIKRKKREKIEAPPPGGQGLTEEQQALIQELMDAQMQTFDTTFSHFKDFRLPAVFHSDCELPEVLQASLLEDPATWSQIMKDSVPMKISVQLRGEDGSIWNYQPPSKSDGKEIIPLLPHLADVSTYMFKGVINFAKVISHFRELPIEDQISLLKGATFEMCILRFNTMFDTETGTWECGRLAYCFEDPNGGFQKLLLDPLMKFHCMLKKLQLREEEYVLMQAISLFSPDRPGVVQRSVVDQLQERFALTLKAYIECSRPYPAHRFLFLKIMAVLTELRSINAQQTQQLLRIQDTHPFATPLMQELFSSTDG

The target in assay [9] is Nuclear receptor subfamily 1 group I member 2 (Homo sapiens) (UniProt O75469). Description: CYP3A4 induction through human pregnane X receptor (PXR) by small molecules, qHTS assay (AID 1346984). Further: on the % scale 0 is the no-effect control and ±100 the full control effect; nearly all actives have a fitted effect of over 40% in size. As to conditions: DPX-2 HepG2 PXR, CYP3A4-luciferin luminescence, 24 h; series mostly up to 46.1 µM. In outline: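 qHTS, concentration-response format: HepG2 DPX-2 line, PXR/CYP3A4-luc. Exposure 24 h, 37C. Substrate Luciferin-IPA 3uM final, 3 h. Detection One-Glo, 30 min RT.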

For assay [10] the target is unchanged. The assay is described as follows: Human pregnane X receptor (PXR) activation by small molecules, qHTS assay (AID 1346985). Further: nearly all actives have a fitted effect of over 40% in size. Further: potency means the concentration at half of the fitted maximal effect. On activation: on the % scale 0 is the no-effect control and ±100 the full control effect. As to conditions: DPX-2 HepG2 CYP3A4-luciferase, 24 h; series mostly up to 38.3 µM. In outline:
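DPX-2 cells (HepG2 co-transfected with a PXR response element and a CYP3A4-promoter luciferase construct) were seeded at 2,000 per well, rested 5 hr at 37C, then exposed to DMSO-dissolved compounds for 24 hr. Activation was read as luciferase luminescence.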

Unmarked numbers belong to inactive results. Results filed as inconclusive are left out. The source made the active and inactive calls. The call rests on the fitted dose curve; in most records, active means well fitted curve in the direction sought with a large enough effect in the repeat runs; inconclusive means weak or mixed curves; inactive means no such curve, though single readings can be large; an effect the other way counts as inactive or inconclusive. Residues, ends and D or L forms follow the SMILES beside them.

Chain of Cytochrome P450 1A2 (Homo sapiens) (P05177 whole entry, looked up): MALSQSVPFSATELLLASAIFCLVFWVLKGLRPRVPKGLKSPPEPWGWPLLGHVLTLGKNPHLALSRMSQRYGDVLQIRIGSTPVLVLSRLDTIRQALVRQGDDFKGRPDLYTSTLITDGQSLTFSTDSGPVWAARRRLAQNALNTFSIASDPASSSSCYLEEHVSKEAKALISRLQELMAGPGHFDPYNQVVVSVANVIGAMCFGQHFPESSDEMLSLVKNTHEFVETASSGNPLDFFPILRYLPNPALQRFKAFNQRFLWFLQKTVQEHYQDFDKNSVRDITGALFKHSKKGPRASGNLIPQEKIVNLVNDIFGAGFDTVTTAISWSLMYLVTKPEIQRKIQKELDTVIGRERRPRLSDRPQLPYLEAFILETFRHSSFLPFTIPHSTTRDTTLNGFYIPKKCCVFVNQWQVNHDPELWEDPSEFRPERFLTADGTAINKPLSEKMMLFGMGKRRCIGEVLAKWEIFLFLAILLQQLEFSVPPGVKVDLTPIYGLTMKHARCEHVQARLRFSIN
Chain of Cytochrome P450 2C9 (Homo sapiens) (P11712 whole entry, looked up): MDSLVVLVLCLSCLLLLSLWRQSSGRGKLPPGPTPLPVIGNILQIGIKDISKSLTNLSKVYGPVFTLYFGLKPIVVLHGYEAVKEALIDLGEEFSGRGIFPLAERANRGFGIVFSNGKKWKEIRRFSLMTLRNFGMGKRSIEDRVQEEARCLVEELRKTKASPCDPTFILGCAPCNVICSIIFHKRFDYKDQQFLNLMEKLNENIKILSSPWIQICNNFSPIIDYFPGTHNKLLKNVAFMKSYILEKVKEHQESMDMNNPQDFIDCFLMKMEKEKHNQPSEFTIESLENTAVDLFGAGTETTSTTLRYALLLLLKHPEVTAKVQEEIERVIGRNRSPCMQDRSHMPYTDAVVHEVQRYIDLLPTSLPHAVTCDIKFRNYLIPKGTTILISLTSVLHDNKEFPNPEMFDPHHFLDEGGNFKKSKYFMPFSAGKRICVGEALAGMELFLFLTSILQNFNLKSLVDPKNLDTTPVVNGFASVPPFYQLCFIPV
Chain of Cytochrome P450 2C19 (Homo sapiens) (P33261 whole entry, looked up): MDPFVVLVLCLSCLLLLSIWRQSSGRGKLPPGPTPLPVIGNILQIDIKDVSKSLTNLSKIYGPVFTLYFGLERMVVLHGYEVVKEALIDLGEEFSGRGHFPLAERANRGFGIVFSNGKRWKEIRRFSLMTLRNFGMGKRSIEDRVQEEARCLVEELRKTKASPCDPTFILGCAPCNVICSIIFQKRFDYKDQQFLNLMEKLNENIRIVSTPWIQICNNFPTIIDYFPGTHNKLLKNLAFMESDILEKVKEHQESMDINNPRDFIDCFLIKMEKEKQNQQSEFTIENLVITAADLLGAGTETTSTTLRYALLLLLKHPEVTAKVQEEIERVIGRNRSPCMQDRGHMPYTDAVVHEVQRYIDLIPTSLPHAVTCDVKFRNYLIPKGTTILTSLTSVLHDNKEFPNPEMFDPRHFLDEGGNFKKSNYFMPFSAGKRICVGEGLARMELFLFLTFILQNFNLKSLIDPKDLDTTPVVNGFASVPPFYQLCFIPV

For the molecule `C=CCc1cc(S(=O)(=O)c2ccc(O)c(CC=C)c2)ccc1O`, in assay [1], the Potency result is “inactive”. Moreover, the Potency in assay [2] was 6.33 µM (active); in assay [3] it was 2.24 µM (active); in assay [4] it was 0.502 µM (active).

Turning to `CN[C@H]1CC[C@@H](c2ccc(Cl)c(Cl)c2)c2ccc(S(N)(=O)=O)cc21`, the Potency was 61.1 µM (active) in assay [5], 1.42 µM (active) in [2], 50.2 µM (active) in assay [3] and 39.9 µM (active) in [4]. Besides, the Potency result in assay [6] and in assay [7] was “inactive” in each case.

On to `O=C(Cl)c1ccc(Cl)cc1Cl`, for which the Potency entry in [5], in [6] and in assay [2] was “inactive” each time. Besides, the Potency in assay [7] is 63.3 µM (active).

`CCCCCCCCCC[N+](C)(CCCCCCCCCC)CCC[Si](OC)(OC)OC`: the Potency is 61.1 µM (active) in [5]; 3.17 µM (active) in assay [2]; 50.2 µM (active) in assay [3]; 35.6 µM (active) in [4]; 20 µM (active) in [7]. In [6], the Potency entry is “inactive”.

Take `CN1[C@@H](CC(=O)c2ccccc2)CCC[C@H]1C[C@H](O)c1ccccc1`: in [8], the max activation is 4.75%. Besides, the Potency entry in [9] is “inactive”.

With `NC(N)=NCC1COC2(CCCCC2)O1` (configuration not stated), in [8], the max activation is -2.55%. In addition, the Potency entry in assay [9] and in assay [10] was “inactive” throughout.

On to `CC(C)OC(=O)Nc1ccc2nc(-c3cscn3)[nH]c2c1`, for which the Potency in assay [8] was 8.91 µM (active); in assay [10], 5.01 µM (active). Besides, the Potency result in [9] was “inactive”.

Turning to `CC(C)[C@H](NC(=O)[C@H](CC(=O)O)NC(=O)[C@H](CCCCN)NC(=O)[C@@H](N)CCCN=C(N)N)C(=O)N[C@@H](Cc1ccc(O)cc1)C(=O)O` (H-RKDVY-OH), the max activation in assay [8] was -1.21%. Moreover, the Potency entry in assay [9] and in assay [10] was “inactive” in each case.

For `NC(=O)C1c2ccccc2CCc2ccccc21`, in assay [8], the max activation was -2.21%. In addition, the Potency result in assay [9] and in assay [10] was “inactive” each time.

`C[C@@H]1O[C@@H](OC[C@H]2O[C@@H](Oc3c(-c4ccc(OCCO)c(OCCO)c4)oc4cc(OCCO)cc(O)c4c3=O)[C@H](O)[C@@H](O)[C@@H]2O)[C@H](O)[C@H](O)[C@H]1O`: the max activation in assay [8] is -1.87%. The Potency entry in [9] and in assay [10] was “inactive” in each case.

As for `C[C@H](O)CN(C)C`, in assay [8], the max activation was -2.23%. Further, the Potency entry in [9] and in [10] was “inactive” throughout.

`C=CC1=C(C(=O)O)N2C(=O)[C@@H](NC(=O)/C(=N\O)c3csc(N)n3)[C@H]2SC1` (stereo in doubt): the max activation in [8] was -3.55%. In addition, the Potency entry in assay [9] and in assay [10] was “inactive” throughout.

Turning to `CO/N=C(\C(=O)N[C@@H]1C(=O)N2C(C(=O)O)=C(COC(C)=O)CS[C@H]12)c1csc(N)n1` (stereo in doubt), the max activation in assay [8] was -7.73%. The Potency entry in assay [9] and in assay [10] was “inactive” in each case.

Regarding `CC12CCC(C[N+](C)(CCC[N+](C)(C)C)C1)C2(C)C` (configuration not stated), in assay [8], the max activation is -1.76%. In addition, the Potency entry in assay [9] and in assay [10] was “inactive” each time.

As to `CC[C@@H](C)[C@H](N)C(=O)O`, the max activation in assay [8] was -3.95%. Besides, the Potency result in [9] and in assay [10] was “inactive” throughout.

For `C=CC[N@@+]12CC[C@@]34c5ccccc5N5/C=C6/[C@H]7C[C@H]8[C@@]9(CC[N@@+]8(CC=C)C/C7=C/CO)c7ccccc7N(/C=C(/[C@@H](C[C@@H]31)/C(=C\CO)C2)[C@H]54)[C@@H]69`, the max activation in assay [8] is 3.06%. The Potency entry in assay [9] and in [10] was “inactive” throughout.

As for `c1ccc2c(c1)OCC(CN1CCCCC1)O2` (configuration not stated), the max activation in [8] was -3.94%. The Potency result in assay [9] and in [10] was “inactive” in each case.

In the case of `CCCC(CCC)C(=O)OC1C[C@H]2CC[C@@H](C1)[N+]2(C)C` (some centres not stated), the max activation in assay [8] is -0.777%. The Potency result in assay [9] and in assay [10] was “inactive” throughout.

As for `C/C=C/C1=C(C(=O)O)N2C(=O)[C@@H](NC(=O)[C@H](N)c3ccc(O)cc3)[C@H]2SC1`, in assay [8], the max activation was -4.1%. The Potency entry in assay [9] and in assay [10] was “inactive” in each case.

As for `CO/N=C(\C(=O)N[C@@H]1C(=O)N2C(C(=O)O)=C(C[N+]3(C)CCCC3)CS[C@H]12)c1csc(N)n1`, the max activation in assay [8] was -0.506%. Further, the Potency result in [9] and in [10] was “inactive” each time.

Turning to `CN[C@H](CC(C)C)C(=O)N[C@H]1C(=O)N[C@@H](CC(N)=O)C(=O)N[C@H]2C(=O)N[C@H]3C(=O)N[C@H](C(=O)N[C@@H](C(=O)O)c4cc(O)cc(O)c4-c4cc3ccc4O)[C@H](O)c3ccc(c(Cl)c3)Oc3cc2cc(c3O[C@@H]2O[C@H](CO)[C@@H](O)[C@H](O)[C@H]2O[C@H]2C[C@](C)(N)C(O)[C@H](C)O2)Oc2ccc(cc2Cl)[C@H]1O` (some centres not stated), the max activation in [8] was -3.51%. The Potency result in assay [9] and in assay [10] was “inactive” in each case.

Turning to `O=C1c2ccccc2C(=O)C1c1ccc(F)cc1`, the Potency in assay [8] was 28.2 µM (active); in assay [10], 12.6 µM (active). Also, in [9], the Potency result is “inactive”.

With `NC(=O)[C@@H]1C[C@]2(NC(=O)NC2=O)c2cc(F)ccc2O1`, the max activation in [8] was -1.76%. Moreover, the Potency result in [9] and in [10] was “inactive” in each case.

On to `O=P(O)(O)OP(=O)(O)OP(=O)(O)O`, for which the max activation in assay [8] was -6.54%. The Potency entry in assay [9] and in assay [10] was “inactive” in each case.

For `CC(=O)NC[C@H]1CN(c2ccc(N3CCOCC3)c(F)c2)C(=O)O1`, the max activation in assay [8] is -2.66%. In addition, the Potency entry in [9] and in assay [10] was “inactive” throughout.

The values above are taken from PubChem BioAssay (Tox21).
